In the supplement of paper PMC10849652:
Targets with a hit are over-represented here; the source holds about 7,900 in all. About 0.6% of all pairs of compound and target were hits.

Compound: CC(C)N(C[C@H]1O[C@@H](n2cnc3c(N)ncnc32)[C@H](O)[C@@H]1O)[C@H]1C[C@@H](CCc2nc3cc(C(C)(C)C)ccc3[nH]2)C1 [pinometostat]
Test: log2 fold change, soluble protein after heating vs DMSO (PISA); higher = thermal stabilisation; K562 cells, 10 uM, 30 min; active = over 0.2 and 3.5 SD of the protein, either way, in both replicates (recomputed)
Summary of the method: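 K562 cells at 2×10^6 cells/mL were exposed to 10 μM compound for 30 min, then aliquots were heated for 3 min across 48°C-58°C, pooled, and extracted in PBS containing 0.5% NP-40 at 4°C. The supernatant after 21,000xg for 90 min was taken as soluble protein and measured by TMTpro 16plex LC-MS/MS with channel sums equalised. Thermal stability is reported relative to control samples, with values from duplicates. Fold changes are given on a log2 scale.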

Sequence of UniProt Q15392 (Q15392 whole entry, looked up): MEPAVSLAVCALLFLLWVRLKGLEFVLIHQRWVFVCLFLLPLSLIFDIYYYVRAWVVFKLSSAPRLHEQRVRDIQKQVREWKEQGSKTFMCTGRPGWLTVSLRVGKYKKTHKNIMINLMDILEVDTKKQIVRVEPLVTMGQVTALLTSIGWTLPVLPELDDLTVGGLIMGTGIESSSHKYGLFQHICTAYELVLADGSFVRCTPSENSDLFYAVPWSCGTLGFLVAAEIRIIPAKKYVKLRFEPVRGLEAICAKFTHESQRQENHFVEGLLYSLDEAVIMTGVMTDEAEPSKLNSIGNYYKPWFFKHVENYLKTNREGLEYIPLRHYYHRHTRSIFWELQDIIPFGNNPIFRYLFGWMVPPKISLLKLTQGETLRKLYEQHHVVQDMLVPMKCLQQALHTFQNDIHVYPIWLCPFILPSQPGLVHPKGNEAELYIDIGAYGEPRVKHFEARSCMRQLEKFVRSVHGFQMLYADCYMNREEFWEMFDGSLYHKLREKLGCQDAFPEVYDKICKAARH
Sequence of UniProt Q8TAG9 (Q8TAG9 whole entry, looked up): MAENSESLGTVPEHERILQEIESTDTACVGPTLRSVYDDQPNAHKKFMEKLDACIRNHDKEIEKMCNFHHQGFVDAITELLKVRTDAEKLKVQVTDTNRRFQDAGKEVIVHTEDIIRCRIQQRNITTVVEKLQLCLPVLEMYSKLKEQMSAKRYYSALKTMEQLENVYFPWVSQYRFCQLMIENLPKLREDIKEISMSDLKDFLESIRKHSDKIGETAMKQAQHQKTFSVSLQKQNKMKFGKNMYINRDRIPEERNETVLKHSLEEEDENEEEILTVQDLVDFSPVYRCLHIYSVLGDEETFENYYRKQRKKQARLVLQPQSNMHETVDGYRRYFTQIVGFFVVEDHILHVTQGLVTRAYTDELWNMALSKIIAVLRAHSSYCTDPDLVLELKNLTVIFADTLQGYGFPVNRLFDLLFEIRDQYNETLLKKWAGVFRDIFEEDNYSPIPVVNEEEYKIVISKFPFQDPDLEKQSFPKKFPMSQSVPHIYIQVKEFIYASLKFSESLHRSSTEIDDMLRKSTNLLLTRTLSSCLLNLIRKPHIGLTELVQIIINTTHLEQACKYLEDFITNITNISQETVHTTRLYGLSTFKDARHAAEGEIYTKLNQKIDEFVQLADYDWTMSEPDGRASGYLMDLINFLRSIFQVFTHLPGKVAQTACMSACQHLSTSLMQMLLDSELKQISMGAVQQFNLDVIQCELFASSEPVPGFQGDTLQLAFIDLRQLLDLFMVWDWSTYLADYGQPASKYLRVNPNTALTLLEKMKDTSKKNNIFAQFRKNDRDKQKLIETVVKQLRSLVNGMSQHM
Sequence of UniProt Q14689 (Q14689 whole entry, looked up): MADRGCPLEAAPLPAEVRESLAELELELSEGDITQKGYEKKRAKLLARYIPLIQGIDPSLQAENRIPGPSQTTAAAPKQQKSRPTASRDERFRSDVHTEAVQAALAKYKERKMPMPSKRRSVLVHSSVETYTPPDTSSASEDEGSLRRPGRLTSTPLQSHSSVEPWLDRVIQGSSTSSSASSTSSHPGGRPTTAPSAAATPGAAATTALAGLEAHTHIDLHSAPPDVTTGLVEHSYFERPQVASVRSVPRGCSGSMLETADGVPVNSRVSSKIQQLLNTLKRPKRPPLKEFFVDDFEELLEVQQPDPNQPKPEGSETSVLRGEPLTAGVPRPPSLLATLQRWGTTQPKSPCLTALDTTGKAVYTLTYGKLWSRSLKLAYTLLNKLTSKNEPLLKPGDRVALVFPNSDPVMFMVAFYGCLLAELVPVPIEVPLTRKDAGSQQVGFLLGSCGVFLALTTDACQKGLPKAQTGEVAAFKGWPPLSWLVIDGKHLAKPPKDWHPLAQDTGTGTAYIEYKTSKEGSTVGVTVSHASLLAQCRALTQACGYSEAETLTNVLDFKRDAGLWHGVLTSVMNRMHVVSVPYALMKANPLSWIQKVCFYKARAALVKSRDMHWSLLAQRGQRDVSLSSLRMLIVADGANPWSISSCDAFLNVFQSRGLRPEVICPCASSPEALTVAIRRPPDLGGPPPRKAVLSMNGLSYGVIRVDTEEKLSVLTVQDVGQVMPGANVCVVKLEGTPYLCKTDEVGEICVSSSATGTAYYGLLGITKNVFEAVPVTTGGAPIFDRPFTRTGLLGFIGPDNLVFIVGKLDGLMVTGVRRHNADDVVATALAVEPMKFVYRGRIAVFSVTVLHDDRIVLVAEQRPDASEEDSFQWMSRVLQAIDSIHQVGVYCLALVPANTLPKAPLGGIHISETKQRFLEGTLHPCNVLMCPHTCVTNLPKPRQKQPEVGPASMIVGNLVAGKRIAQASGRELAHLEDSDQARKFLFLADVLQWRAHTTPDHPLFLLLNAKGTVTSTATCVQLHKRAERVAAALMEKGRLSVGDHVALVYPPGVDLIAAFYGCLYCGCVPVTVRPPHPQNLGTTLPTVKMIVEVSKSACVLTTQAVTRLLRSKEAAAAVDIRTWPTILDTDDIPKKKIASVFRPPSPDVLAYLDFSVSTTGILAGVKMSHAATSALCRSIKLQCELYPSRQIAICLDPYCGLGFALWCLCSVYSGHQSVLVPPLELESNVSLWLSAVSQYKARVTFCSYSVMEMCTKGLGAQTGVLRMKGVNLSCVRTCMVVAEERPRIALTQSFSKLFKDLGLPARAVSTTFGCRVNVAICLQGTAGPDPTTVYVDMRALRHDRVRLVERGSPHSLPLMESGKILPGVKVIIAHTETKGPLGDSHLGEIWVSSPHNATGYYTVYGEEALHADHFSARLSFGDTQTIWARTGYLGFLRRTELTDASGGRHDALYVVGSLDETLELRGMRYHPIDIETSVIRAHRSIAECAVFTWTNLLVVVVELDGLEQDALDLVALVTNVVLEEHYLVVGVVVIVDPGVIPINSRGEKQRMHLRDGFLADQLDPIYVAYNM
Sequence of UniProt Q14320 (Q14320 whole entry, looked up): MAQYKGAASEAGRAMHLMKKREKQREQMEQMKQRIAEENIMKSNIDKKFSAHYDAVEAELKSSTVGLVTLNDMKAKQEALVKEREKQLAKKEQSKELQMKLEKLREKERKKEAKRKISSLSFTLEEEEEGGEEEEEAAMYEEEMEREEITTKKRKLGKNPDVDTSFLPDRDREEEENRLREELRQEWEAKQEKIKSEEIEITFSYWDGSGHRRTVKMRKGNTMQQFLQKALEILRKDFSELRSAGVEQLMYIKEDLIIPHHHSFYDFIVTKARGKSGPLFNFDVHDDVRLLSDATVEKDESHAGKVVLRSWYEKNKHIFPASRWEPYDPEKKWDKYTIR
Sequence of UniProt Q8NBA8 (Q8NBA8 whole entry, looked up): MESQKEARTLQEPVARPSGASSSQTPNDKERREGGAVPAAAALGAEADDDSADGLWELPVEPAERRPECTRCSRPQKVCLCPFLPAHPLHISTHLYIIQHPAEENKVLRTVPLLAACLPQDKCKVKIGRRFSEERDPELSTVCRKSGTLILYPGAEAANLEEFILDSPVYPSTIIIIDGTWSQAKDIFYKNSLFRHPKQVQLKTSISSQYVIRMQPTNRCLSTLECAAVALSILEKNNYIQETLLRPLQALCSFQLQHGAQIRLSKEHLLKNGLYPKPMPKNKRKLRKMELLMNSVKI
Sequence of UniProt Q16254 (Q16254 whole entry, looked up): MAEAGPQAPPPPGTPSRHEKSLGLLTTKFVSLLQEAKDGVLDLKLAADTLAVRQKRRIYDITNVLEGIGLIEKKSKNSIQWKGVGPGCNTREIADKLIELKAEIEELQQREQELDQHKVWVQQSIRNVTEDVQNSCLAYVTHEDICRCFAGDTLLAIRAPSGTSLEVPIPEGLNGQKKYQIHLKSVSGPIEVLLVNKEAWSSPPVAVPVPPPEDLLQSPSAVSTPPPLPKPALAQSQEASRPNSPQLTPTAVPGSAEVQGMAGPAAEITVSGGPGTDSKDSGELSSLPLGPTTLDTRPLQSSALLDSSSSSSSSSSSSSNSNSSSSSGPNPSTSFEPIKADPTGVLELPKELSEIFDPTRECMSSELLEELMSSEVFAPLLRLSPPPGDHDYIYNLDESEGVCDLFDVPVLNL
Sequence of UniProt Q9H2P9 (Q9H2P9 whole entry, looked up): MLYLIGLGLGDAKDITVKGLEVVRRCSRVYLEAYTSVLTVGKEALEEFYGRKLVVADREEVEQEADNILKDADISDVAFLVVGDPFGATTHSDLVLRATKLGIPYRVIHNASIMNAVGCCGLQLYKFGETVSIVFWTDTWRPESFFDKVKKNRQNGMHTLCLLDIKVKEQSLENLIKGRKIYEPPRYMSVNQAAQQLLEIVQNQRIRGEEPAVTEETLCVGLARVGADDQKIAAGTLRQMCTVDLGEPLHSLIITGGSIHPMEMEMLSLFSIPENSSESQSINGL
Sequence of UniProt O60888 (O60888 whole entry, looked up): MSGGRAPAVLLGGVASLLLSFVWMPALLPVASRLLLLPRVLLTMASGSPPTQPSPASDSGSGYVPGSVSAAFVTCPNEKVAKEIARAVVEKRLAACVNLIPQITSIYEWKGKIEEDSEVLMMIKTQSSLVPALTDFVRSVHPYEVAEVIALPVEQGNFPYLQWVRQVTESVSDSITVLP
Sequence of UniProt Q96KC8 (Q96KC8 whole entry, looked up): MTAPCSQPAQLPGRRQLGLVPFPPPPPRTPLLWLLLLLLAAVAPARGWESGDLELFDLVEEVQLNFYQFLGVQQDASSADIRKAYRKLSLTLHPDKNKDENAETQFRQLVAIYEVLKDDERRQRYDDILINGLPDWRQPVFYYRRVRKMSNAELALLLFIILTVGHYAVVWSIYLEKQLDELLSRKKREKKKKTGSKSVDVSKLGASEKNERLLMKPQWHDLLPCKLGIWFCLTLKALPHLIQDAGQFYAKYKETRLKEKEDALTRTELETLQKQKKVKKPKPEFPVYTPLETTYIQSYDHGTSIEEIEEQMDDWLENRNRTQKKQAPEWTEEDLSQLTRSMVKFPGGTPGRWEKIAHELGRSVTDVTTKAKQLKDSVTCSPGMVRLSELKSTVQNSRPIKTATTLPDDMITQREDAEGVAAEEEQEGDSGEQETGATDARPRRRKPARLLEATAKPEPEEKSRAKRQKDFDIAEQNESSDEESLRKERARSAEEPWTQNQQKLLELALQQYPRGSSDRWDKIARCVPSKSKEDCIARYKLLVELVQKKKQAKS

log2 fold change, inactive:
CTU1 (UniProt Q7Z7A3) 0.007
DNAJC1 (UniProt Q96KC8) -0.037
EIF4E isoform 2 (UniProt P06730) -0.057
DIP2A (UniProt Q14689) 0.064
DBN1 isoform 3 (UniProt Q16643) -0.005
EXOC6 (UniProt Q8TAG9) 0.056
EXTL2 (UniProt Q9UBQ6) 0
DDOST (UniProt P39656) 0.015
DDX39A (UniProt O00148) 0.075
ERCC6 (UniProt Q03468) -0.078
DYRK1A isoform 2 (UniProt Q13627) 0.055
DBR1 (UniProt Q9UK59) -0.012
EEF1G isoform 2 (UniProt P26641) 0.042
DHFR (UniProt P00374) 0.255
EFL1 (UniProt Q7Z2Z2) 0.005
FAM114A2 (UniProt Q9NRY5) 0.005
DNAAF2 (UniProt Q9NVR5) -0.023
EXOC8 (UniProt Q8IYI6) 0.051
DUS3L (UniProt Q96G46) -0.022
DHPS (UniProt P49366) -0.095
EDEM2 (UniProt Q9BV94) -0.001
DHX16 (UniProt O60231) 0.004
ERCC2 (UniProt P18074) 0.078
DHCR24 (UniProt Q15392) 0.05
DNM2 (UniProt P50570) -0.014
EHBP1L1 (UniProt Q8N3D4) 0.086
FAM118B (UniProt Q9BPY3) -0.024
EBNA1BP2 (UniProt Q99848) 0.439
CUTA isoform 2 (UniProt O60888) -0.009
EXOC1 (UniProt Q9NV70) 0.214
DFFB (UniProt O76075) 0.008
ELOVL1 (UniProt Q9BW60) 0.063
FAM3A (UniProt P98173) 0.007
DTWD2 (UniProt Q8NBA8) 0.082
DDB1 (UniProt Q16531) -0.03
E2F4 (UniProt Q16254) 0.001
DPH5 isoform 5 (UniProt Q9H2P9) -0.009
CTNNB1 (UniProt P35222) -0.021
FAM50A (UniProt Q14320) -0.016
